The record followed here is PubChem BioAssay (NCI).

Molecules are shown by their SMILES. About 83,000 compounds went through this panel and 20% of them were active in at least one assay; those are over-represented in the sample as a whole.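 In brief: 96-well plates, 48 h treatment, single concentration, percent growth endpoint.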 Unmarked numbers belong to inactive results. Active and inactive are the calls of the source.

For this experiment, the system named is NCI/ADR-RES ovarian. The experiment in a line: NCI-60 one-dose screen, 48 h (100 = growth as untreated, 0 = no growth, -100 = all killed). Conditions: 10 µM unless noted. The procedure:
Growth inhibition of the NCI/ADR-RES human […] tumor cell line is measured as a screen for anti-cancer activity. Cells are grown in 96 well plates and exposed to the test compound for 48 hours. Compounds are tested at a single concentration, which is 10^-5 M for most compounds. The reported endpoint is percent growth (GI% or GIPRCNT), where numbers from 0 - 100% represent growth inhibition, and numbers from -100% - 0 represent cell death. For example, a value of 40 represents 60% growth inhibition. A value of 0 means no net growth occurred over the course of the experiment. A value of -40 indicates 40% of cells at the beginning of the experiment died by the end of the experiment. A value of -100 means all cells are dead at the end of the experiment.
NCI-60 Human Tumor Cell Lines Screen was performed using the standard one-dose NCI protocol, which is described in more detail at https://dtp.cancer.gov/discovery_development/nci-60/default.htm.
Compounds with GIPRCNT values below 10 were considered active. Activity score was based on GIPRCNT using the following formula: […]
Score is 0 for GIPRCNT values of 100 or above, 50 for GIPRCNT values of 0, and 100 for GIPRCNT values of -100.
Consider `COc1ccc(-c2cc(-c3ccc(Cl)cc3)c(C#N)c(=O)n2Cc2ccc(C(=O)O)cc2)cc1`, for which the growth is 83.6%.

As to `c1ccc(C(c2nc3ncncc3[nH]2)N2CSc3nc4ncncc4n3C2)cc1` (stereo not given), the growth was 44.4%.

Consider `O=C(CCC(=O)N1CCOCC1)OCCCCCCSc1ccc([N+](=O)[O-])c2nonc12`, for which the growth was 2.86% (active).

`N=c1c2cc(-c3ccccc3)oc2ncn1/N=C/c1ccc(Br)cc1`: the growth is 22.3%.

Regarding `Nn1c(N/N=C/c2nc3ccccc3s2)n[nH]c1=S`, the growth is 118%.

On to `COc1ccccc1N1CCN(C2=CC(=O)C(C)=C(C)C2=O)CC1`, for which the growth was 98.6%.

For `CCn1c(SCC(=O)Nc2cccc(C(=O)/C=C/c3ccc(Br)cc3)c2)nc2ccccc2c1=O`, the growth was 89.6%.

As to `COc1ccc2c(c1)c(CC(=O)[Se]CC(=O)O)c(C)n2C(=O)c1ccc(Cl)cc1`, the growth was 103%.

For `CCOc1ccc(NC2=C(Cl)C(=O)c3nc(C)ccc3C2=O)cc1`, the growth is -15.6% (active).

Turning to `C=CCN(C)S(=O)(=O)/N=C1\NC(=O)NC1=C(Cl)Cl`, the growth was 72.5%.

As for `CCN(CC)c1ccc2c(c1)Oc1nc(N)c(C#N)c(N)c1C2Sc1ccc(F)cc1` (stereo not given), the growth was -9.25% (active).

Turning to `COc1cc(/C=C2\C(=O)Nc3cc(Cl)ccc32)ccc1OCc1ccc(F)cc1`, the growth was 101%.

In the case of `COc1ccc(/C=C(\C#N)C(=O)N2c3ccccc3Sc3ccc(SC)cc32)cc1F`, the growth was 92.7%.

Turning to `O=S(=O)(Oc1ccc(-c2nnc(Nc3ccccc3)s2)cc1)C(F)(F)C(F)(F)C(F)(F)C(F)(F)C(F)(F)C(F)(F)F`, the growth was 103%.

`Oc1ccc(CSc2nnc(-c3ccc(Cl)cc3)n2-c2ccccc2)c2cccnc12`: the growth was 4.53% (active).

Take `Brc1ccccc1/C=N/Nc1nc(N/N=C/c2ccccc2Br)nc(N2CCOCC2)n1`: the growth was 91.5%.

With `Oc1cccc2ccc(-c3nnc(SCc4ccc(O)c5ncccc45)n3-c3ccccc3)nc12`, the growth was 7.68% (active).

For `COc1cccc2cc(-c3cc4ccccc4[nH]3)/c(=N\NC(=O)c3ccc(Cl)cc3)oc12`, the growth was 13.3%.

Consider `CNC(=O)c1cc(-c2ccc(NC(=S)Nc3cc(C(F)(F)F)cc(C(F)(F)F)c3)cc2)nc2cccnc12`, for which the growth is 105%.

Turning to `O=C1CCCc2nc(Nc3ccc(S(=O)(=O)Nc4ccc([N+](=O)[O-])cc4)cc3)ncc21`, the growth was 105%.

Consider `COc1c(N2CC3CCCNC3C2)c(F)cc2c(=O)c(C(=O)N/N=C/c3c[nH]c4ccccc34)cn(C3CC3)c12` (stereo not given), for which the growth was 104%.

With `N#Cc1cccc(CN2CCC3=C(C2)C(=O)N(Cc2ccc(Cl)cc2)C2=NCCN23)c1`, the growth is 13.5%.

Regarding `CCCSc1nc(Nc2ccc(/C(C)=N\NC(N)=S)cc2)c(C#N)c(-c2ccccc2)n1`, the growth is 53.5%.

Regarding `CN1CCN(Cc2ccc(NC(=O)c3cncc(C#Cc4cnc5ccc(N6CCN(C)CC6)nn45)c3)cc2C(F)(F)F)CC1`, the growth is -31.3% (active).

`CCOC(=O)c1c(NC(=O)c2ccccc2C(F)(F)F)sc2c1CCC(=O)C2`: the growth was 10.7%.

On to `CCNC(=O)N1CCc2cc(OC)c(OCCc3ccc(OC)nc3)cc2C1c1ccc(OC)cc1C` (stereo not given), for which the growth is 23.5%.

As to `N/C(=N\C(N)=N\c1nc2ccccc2s1)c1ccc(C(F)(F)F)cc1`, the growth was 30.4%.

Take `COc1ccc(CCOc2cc3c(cc2OC)CCN(C(=O)NCc2cocn2)C3c2ccc(C)cc2C)cc1` (stereo not given): the growth was 4.95% (active).

With `COc1cc2nc(Cl)nc(Nc3cccc(C4=Nc5c(N)nc(N)nc5NC(c5ccc(Cl)cc5)C4)c3)c2cc1OC` (stereo not given), the growth is 80.1%.

Consider `O=C(c1ccc(O)cc1)[C@@H]1CN[C@@]2(C(=O)Nc3ccccc32)[C@H]1c1ccc(F)cc1`, for which the growth is 99.2%.

As for `C=C(C)[C@@H]1CC[C@]2(COCCCNCCC#N)CC[C@]3(C)[C@H](CC[C@@H]4[C@@]5(C)CC[C@H](OCCCNCCC#N)C(C)(C)[C@@H]5CC[C@]43C)[C@@H]12`, the growth was 37.3%.

In the case of `COc1cc(-c2nn(C(C)(C)C)cc2-c2ccnc(NCCCNS(=O)(=O)c3ccc(C)cc3)n2)ccc1Cl`, the growth was 89.8%.

For the molecule `Nc1nc(Nc2ccccc2SSc2ccccc2Nc2nc(N)nc(-c3ccc4ccccc4c3)n2)nc(-c2ccc3ccccc3c2)n1`, the growth was 19.5%.

Regarding `CCOC(=O)c1c(Nc2ccccc2)nn2c(-c3ccccc3)ccnc12`, the growth was 87.6%.

Turning to `COc1ccc(/C=N/NC2=NC3C(S2)N(C)C(=O)N3C)cc1` (stereo not given), the growth was 30.7%.

`N/C(=N\C(N)=N\c1nc2ccccc2s1)c1ccncc1Cl`: the growth is 25.2%.

`COc1cc(OC)c(/C=C/S(=O)(=O)Cc2ccc(OC)c(NCC(=O)NO)c2)c(OC)c1`: the growth was 7.63% (active).

With `C#C[C@]1(O)CC[C@H]2[C@@H]3CC=C4c5sc(-c6ccc(C)cc6)nc5CC[C@]4(C)[C@H]3CC[C@@]21C`, the growth was 56.6%.

Consider `Cc1cc(-c2ccc(Cl)cc2)n(Cc2nnc(SCC(=O)Nc3ccc(S(N)(=O)=O)cc3)n2C2CCCCC2)n1`, for which the growth is 106%.

`CCN(CC)CCn1c2ccc(O)cc2c2sc3cc(OC)ccc3c(=O)c21`: the growth is 20.8%.
